According to PubChem BioAssay AID1159580 (chemical genetic matrix, 2015):
Among all 5,500 compounds or so, about 2,000 (36%) were called active. Roughly 18% stayed inconclusive and do not appear here. Rule as the data show it: active = normalized growth mostly below about 0.91 (no sharp cut-off); inconclusive = no clear call, values can overlap the other calls; inactive = mostly above about 0.92. Some of the results follow.

Assay: chemical genetic growth profiling, strain panel (AID 1159580);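 also: tested at 20 µM; growth read once vehicle control cultures reached saturation at 30 °C; 1 = growth at the plate median or of vehicle wells; lower values mean less growth of the strain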
Details: growth OD

Measured: normalized growth

Oc1c(Br)cc(Br)c2cccnc12
active: S. cerevisiae deletion strains, locus YJR075W, strain HOC1, hits give low values 0.0682 | S. cerevisiae deletion strains, locus YKL009W, strain mrt4, hits give low values 0.0898 | S. cerevisiae deletion strains, locus YKL068W, hits give low values 0.0659 | S. cerevisiae deletion strains, locus YKL085W, strain MDH1 (second series), hits give low values 0.0622 | S. cerevisiae deletion strains, locus YKL085W, strain MDH1, hits give low values 0.0622 | S. cerevisiae deletion strains, locus YKL160W, strain elf1, hits give low values 0.0686 | S. cerevisiae deletion strains, locus YKL190W, strain CNB1, hits give low values 0.049 | S. cerevisiae deletion strains, locus YKR001C, strain vps1, hits give low values 0.0714 | S. cerevisiae deletion strains, locus YKR026C, strain gcn3, hits give low values 0.0599 | S. cerevisiae deletion strains, locus YKR091W, strain srl3, hits give low values 0.0574 | S. cerevisiae deletion strains, locus YLL001W, strain dnm1, hits give low values 0.0635 | S. cerevisiae deletion strains, locus YLL026W, hits give low values 0.065 | S. cerevisiae deletion strains, locus YLL041C, strain sdh2, hits give low values 0.0602 | S. cerevisiae deletion strains, locus YLR027C, strain aat2, hits give low values 0.0544 | S. cerevisiae deletion strains, locus YLR039C, strain RIC1, hits give low values 0.0808 | S. cerevisiae deletion strains, locus YLR058C, strain SHM2, hits give low values 0.0497 | S. cerevisiae deletion strains, locus YLR102C, strain apc9, hits give low values 0.0675 | S. cerevisiae deletion strains, locus YLR113W, strain HOG1, hits give low values 0.164 | S. cerevisiae deletion strains, locus YLR221C, strain rsa3, hits give low values 0.061 | S. cerevisiae deletion strains, locus YLR258W, strain gsy2, hits give low values 0.0604 | S. cerevisiae deletion strains, locus YLR262C, strain YPT6 (second series), hits give low values 0.0797 | S. cerevisiae deletion strains, locus YLR262C, strain YPT6, hits give low values 0.106 | S. cerevisiae deletion strains, locus YLR268W, strain sec22, hits give low values 0.0737 | S. cerevisiae deletion strains, locus YLR320W, strain mms22, hits give low values 0.0804 | S. cerevisiae deletion strains, locus YLR330W, strain CHS5, hits give low values 0.0542 | S. cerevisiae deletion strains, locus YLR342W, strain FKS1 (second series), hits give low values 0.0742 | S. cerevisiae deletion strains, locus YLR342W, strain FKS1, hits give low values 0.0656 | S. cerevisiae deletion strains, locus YLR357W, strain rsc2, hits give low values 0.121 | S. cerevisiae deletion strains, locus YLR370C, strain arc18, hits give low values 0.0663 | S. cerevisiae deletion strains, locus YLR371W, strain rom2, hits give low values 0.0714 | S. cerevisiae deletion strains, locus YLR384C, strain iki3, hits give low values 0.0612 | S. cerevisiae deletion strains, locus YLR418C, strain cdc73, hits give low values 0.11 | S. cerevisiae deletion strains, locus YML016C, strain PPZ1, hits give low values 0.0489 | S. cerevisiae deletion strains, locus YML032C, strain rad52, hits give low values 0.0748 | S. cerevisiae deletion strains, locus YML120C, strain ndi1, hits give low values 0.0584 | S. cerevisiae deletion strains, locus YML124C, strain tub3, hits give low values 0.067 | S. cerevisiae deletion strains, locus YMR058W, strain fet3, hits give low values 0.0605 | S. cerevisiae deletion strains, locus YMR078C, strain ctf18, hits give low values 0.0799 | S. cerevisiae deletion strains, locus YMR125W, strain sto1, hits give low values 0.0777 | S. cerevisiae deletion strains, locus YMR129W, hits give low values 0.0576 | S. cerevisiae deletion strains, locus YMR205C, strain PFK2, hits give low values 0.0851 | S. cerevisiae deletion strains, locus YMR223W, strain ubp8, hits give low values 0.0723 | S. cerevisiae deletion strains, locus YMR231W, strain pep5, hits give low values 0.0707 | S. cerevisiae deletion strains, locus YMR263W, strain SAP30, hits give low values 0.0608 | S. cerevisiae deletion strains, locus YMR307W, strain GAS1, hits give low values 0.111 | S. cerevisiae deletion strains, locus YNL067W, strain RPL9B, hits give low values 0.0529 | S. cerevisiae deletion strains, locus YNL071W, strain lat1, hits give low values 0.061 | S. cerevisiae deletion strains, locus YNL128W, strain TEP1, hits give low values 0.0661 | S. cerevisiae deletion strains, locus YNL153C, strain GIM3, hits give low values 0.0523 | S. cerevisiae deletion strains, locus YNL183C, strain NPR1, hits give low values -0.0047 | S. cerevisiae deletion strains, locus YNL209W, strain ssb2, hits give low values 0.0598 | S. cerevisiae deletion strains, locus YNL233W, strain BNI4, hits give low values 0.0553 | S. cerevisiae deletion strains, locus YNL248C, strain rpa49, hits give low values 0.0858 | S. cerevisiae deletion strains, locus YNL250W, strain rad50, hits give low values 0.0799 | S. cerevisiae deletion strains, locus YNL271C, strain bni1, hits give low values 0.075 | S. cerevisiae deletion strains, locus YNL298W, strain CLA4, hits give low values 0.0729 | S. cerevisiae deletion strains, locus YNL307C, strain MCK1, hits give low values 0.078 | S. cerevisiae deletion strains, locus YNL322C, strain KRE1 (second series), hits give low values 0.0637 | S. cerevisiae deletion strains, locus YNL322C, strain KRE1, hits give low values 0.0493 | S. cerevisiae deletion strains, locus YNR049C, strain mso1, hits give low values 0.0578 | S. cerevisiae deletion strains, locus YNR052C, strain pop2, hits give low values 0.0694 | S. cerevisiae deletion strains, locus YOL006C, strain TOP1, hits give low values 0.108 | S. cerevisiae deletion strains, locus YOL012C, strain htz1 0.189 | S. cerevisiae deletion strains, locus YOL147C, strain pex11, hits give low values 0.0679 | S. cerevisiae deletion strains, locus YOR001W, strain rrp6, hits give low values 0.0757 | S. cerevisiae deletion strains, locus YOR061W, strain CKA2, hits give low values 0.048 | S. cerevisiae deletion strains, locus YOR069W, strain VPS5, hits give low values 0.0497 | S. cerevisiae deletion strains, locus YOR070C, strain gyp1, hits give low values 0.59 | S. cerevisiae deletion strains, locus YOR080W, strain dia2, hits give low values 0.0706 | S. cerevisiae deletion strains, locus YOR083W, strain WHI5, hits give low values 0.0621 | S. cerevisiae deletion strains, locus YOR106W, strain vam3, hits give low values 0.0686 | S. cerevisiae deletion strains, locus YOR136W, strain idh2, hits give low values 0.0816 | S. cerevisiae deletion strains, locus YOR144C, strain elg1, hits give low values 0.0654 | S. cerevisiae deletion strains, locus YOR184W, strain ser1, hits give low values 0.0794 | S. cerevisiae deletion strains, locus YOR231W, strain MKK1, hits give low values 0.109 | S. cerevisiae deletion strains, locus YOR265W, strain rbl2, hits give low values 0.0573 | S. cerevisiae deletion strains, locus YOR270C, strain vph1, hits give low values 0.102 | S. cerevisiae deletion strains, locus YOR290C, strain snf2, hits give low values 0.0632 | S. cerevisiae deletion strains, locus YOR316C, strain cot1, hits give low values 0.0675 | S. cerevisiae deletion strains, locus YPL051W, strain arl3, hits give low values 0.0637 | S. cerevisiae deletion strains, locus YPL055C, strain LGE1, hits give low values 0.0663 | S. cerevisiae deletion strains, locus YPL078C, strain atp4, hits give low values 0.0651 | S. cerevisiae deletion strains, locus YPL106C, strain sse1, hits give low values 0.115 | S. cerevisiae deletion strains, locus YPL240C, strain hsp82, hits give low values 0.0569 | S. cerevisiae deletion strains, locus YPL241C, strain CIN2, hits give low values 0.0508 | S. cerevisiae deletion strains, locus YPL256C, strain CLN2, hits give low values 0.126 | S. cerevisiae deletion strains, locus YPR119W, strain clb2, hits give low values 0.0704 | S. cerevisiae deletion strains, locus YPR141C, strain kar3, hits give low values 0.0795 | S. cerevisiae deletion strains, locus YPR163C, strain tif3, hits give low values 0.0768 | S. cerevisiae deletion strains, locus YPR167C, strain met16, hits give low values 0.0675 | S. cerevisiae deletion strains, strain wtn01, hits give low values 0.076 | S. cerevisiae strains, strain wild type, hits give low values 0.0486
